From PubChem BioAssay (NCI) come the findings set out here.

Compounds without any hit were thinned out: in the full panel of roughly 83,000, 20% have a hit.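 Growth was measured after 48 h exposure to one concentration of compound in 96-well plates. Values under 10 count as active.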 A number with no mark means an inactive call. Active and inactive are the calls of the source.

What all share (test): NCI-60 one-dose screen, 48 h (100 = growth as untreated, 0 = no growth, -100 = all killed)
Holding throughout (settings): 10 µM unless noted

Test [1] relates to DU-145 prostate.
Test [2] concerns K-562 leukemia.
Test [3] relates to MDA-MB-231 breast.
For test [4], the system named is RXF 393 renal.
Test [5] has as its system SF-268 CNS.
The test system of test [6] is SF-295 CNS.
The subject of test [7] is SF-539 CNS.
Test [8] deals with UACC-257 melanoma.
The test system of test [9] is M14 melanoma.
For test [10], the system named is MALME-3M melanoma.

Take `c1ccc2c(-c3nc(-c4c[nH]c5ncccc45)cs3)c[nH]c2c1`: the growth in test [1] is 112%; in test [2], 106%; in test [3], 79.9%; in test [4], 116%; in test [5], 111%; in test [6], 119%. In addition, the figures for the growth in test [7], in test [8] and in test [9] were 99.3%, 109% and 99.8%, respectively.
`COCCNC1=C(Cl)C(=O)c2ccccc2C1=O`: the growth in test [1] was 53.9%; in test [2], 99.8%; in test [3] it was 99.6%; in test [4], 105%; in test [5] it was 95.6%; in test [6] it was 75.1%. For the same compound, the growth in [7] is 136%; in test [8], 100%; in [9] it was 96.9%.
Regarding `Nc1c(Cl)cc(N=Nc2ccccc2)cc1Cl`, the growth in test [1] is 101%; in [2], 92.5%; in test [3] it was 84.2%; in test [4], 108%; in test [5], 102%; in test [6], 89.7%. In addition, the growth in [7] is 103%; in test [8], 100%; in [9], 105%.
On to `Cn1cc(-c2csc(-c3c[nH]c4ccc(F)cc34)n2)c2cccnc21`, for which the growth is 61.9% in test [1]; 19.8% in test [2]; 50.1% in [3]; 54.4% in test [4]; 51.1% in test [5]; 14.8% in [6]. The growth in test [7] was 31%; in [8] it was 63.4%; in test [9] it was 13.7%.
`C/C(=N\Nc1cc(C)c2cc(C)ccc2n1)c1ccccn1`: the growth was 21% in test [1]; -40.8% (active) in [2]; -89.1% (active) in test [3]; -88.2% (active) in test [4]; -4.43% (active) in test [5]; -92.4% (active) in [7]. Further, the values for the growth in [8] and in test [9] were -73.5% (active) and -82.9% (active), respectively.
With `O=C(O)c1cccc2c1Cc1cc([N+](=O)[O-])ccc1-2`, the growth in test [1] was 109%; in [2], 108%; in [3] it was 102%; in test [4], 118%; in test [5] it was 104%; in test [6], 115%. In addition, the growth in test [7] is 93%; in test [8], 109%; in test [9], 110%.
With `Cn1cc(-c2nc(-c3c[nH]c4ncccc34)cs2)c2cc(F)ccc21`, the growth in test [1] is 64.4%; in [2] it was 6.15% (active); in test [3] it was 20%; in test [4] it was 43.8%; in test [5], 44.4%; in test [6], 19.9%. Also, the results for the growth in test [7], in test [8] and in test [9] were 53.9%, 53.3% and 20.5%, respectively.
Turning to `Cn1cc(-c2csc(-c3cn(C(=O)OC(C)(C)C)c4ccccc34)n2)c2cccnc21`, the growth in test [1] was 92.7%; in [2], 23.3%; in [3] it was 65.4%; in test [4], 80.1%; in test [5], 81.6%; in [6] it was 48.2%. The growth in test [7] is 71.4%; in [8] it was 82.9%; in test [9] it was 54.8%.
On to `COc1ccc(-c2n/c(=C\c3c(O)[nH]c4ccc(OC)cc34)cc3c2=Nc2ccccc2-3)cc1`, for which the growth in test [1] is -2.21% (active); in test [2], -32.8% (active); in test [3] it was 39%; in test [5], -33.3% (active); in [7], -48% (active); in [8], 83.6%. Also, the growth in [9] was -40.5% (active).
Consider `CC(=O)O[C@H]1CC[C@@]2(C)[C@@H](CC[C@@H]3[C@@H]2CC(=O)[C@@]2(C)[C@H]3C[C@@H](C3CCCC3=O)[C@@H]2C(C)=O)C1` (some centres undefined), for which the growth is 117% in test [1]; 105% in test [2]; 98.8% in test [3]; 132% in test [4]; 112% in [5]; 112% in [6]. Besides, the growth in [7] is 105%; in [8] it was 109%; in test [9] it was 97.8%.
Regarding `C#CCC(C)(O)/C=C/C1=C(C)CCCC1(C)C` (centres undefined), the growth is 103% in test [1]; 90% in test [10]; 99.3% in [3]; 100% in test [4]; 95.6% in test [5]; 95.4% in test [6]. Moreover, the growth in test [7] is 102%; in [8] it was 76.4%; in test [9] it was 89.4%.
As for `Cc1nn2c(-c3nc4cc(Cl)c(Cl)cc4[nH]3)c(-c3ccc(F)cc3)nc2s1`, the growth in test [1] was 52.8%; in test [2], 68%; in [3] it was -12.9% (active); in test [4] it was -5.06% (active); in [5], 28%; in test [7], 6.21% (active). Also, the figures for the growth in [8] and in test [9] were -21% (active) and 30.1%, respectively.
As for `Fc1ccc2[nH]cc(-c3nc(-c4c[nH]c5ncccc45)cs3)c2c1`, the growth in test [1] is 30.5%; in test [2] it was 16.9%; in test [3] it was 44.4%; in test [4], 55%; in test [5], 48.9%; in test [6] it was 17.8%. In addition, the growth in test [7] was 27.3%; in test [8] it was 53.8%; in [9] it was 46.1%.
Consider `COc1ccc2[nH]cc(-c3nc(-c4c[nH]c5ncccc45)cs3)c2c1`, for which the growth in [1] was 47.1%; in test [2] it was 18.3%; in [3], 39.1%; in [4], 1.36% (active); in test [5] it was 58.8%; in [6] it was 10.6%. Also, the growth is 25.2% in test [7], -57% (active) in [8] and 16.1% in [9].
With `Brc1ccc2[nH]cc(-c3nc(-c4c[nH]c5ncccc45)cs3)c2c1`, the growth in test [1] was 39.8%; in test [2], 4.74% (active); in [3], 24.9%; in [4], 21.8%; in test [5] it was 59%; in [6], 5.5% (active). In addition, the growth in [7] was 50.9%; in [8] it was -6.38% (active); in [9], 8.64% (active).
Take `O=[N+]([O-])c1ccc(/C=N\Nc2ccccc2)cc1`: the growth in [1] is 97.1%; in test [2] it was 25.2%; in test [3], 68.2%; in [4] it was 107%; in [5], 73.5%; in [6], 55.3%. The growth was 107% in test [7], 97.2% in test [8] and 31.6% in test [9].
Consider `Cc1c(C)c2c(c(C)c1NC(=O)CCCCCCC(=O)O)CCC(C)(CCCC(C)CCCC(C)CCCC(C)C)O2` (centres undefined), for which the growth is 86.1% in test [1]; 39.2% in test [2]; 101% in test [3]; 98.9% in [4]; 78.3% in [5]; 71.4% in test [6]. For the same compound, the growth in [7] was 89.9%; in test [8], 95.2%; in test [9], 82.7%.
With `CC(=O)Oc1ccccc1C(=O)/C=C/c1cccc([N+](=O)[O-])c1`, the growth is 75% in [1]; 28.1% in test [2]; 85.2% in [3]; 60.4% in test [4]; 62.6% in [5]; 68.7% in test [6]. For the same compound, the growth in test [7] is 80.8%; in test [8] it was 103%; in test [9], 96.4%.
As to `COc1ccc(/C(=C\c2ccc3c(c2)OCO3)C(=O)Nc2nc3ccccc3s2)cc1OC`, the growth in [1] was 105%; in [2], 83.9%; in [3], 109%; in test [4], 88.4%; in test [5], 83.2%; in [7], 93.8%. Also, the growth in test [8] is 105%; in [9] it was 92.7%.
`CC1=CC(=O)N(c2cccc3c(N4C(=O)C=C(C)C4=O)cccc23)C1=O`: the growth in test [1] is 72.3%; in test [2] it was 6.92% (active); in test [3], 107%; in test [4], -10.7% (active); in test [5], 106%; in test [6], 121%. Besides, the growth is 32.7% in test [7], 82.4% in test [8] and 96.2% in [9].
On to `CCOc1ccc(NC(=O)c2ccccc2-c2ccccc2C(=O)O)cc1`, for which the growth is 106% in test [1]; 90.2% in [2]; 107% in test [3]; 114% in test [4]; 105% in [5]; 115% in test [6]. The growth is 117% in [7], 112% in [8] and 113% in test [9].
